Screens: PubChem BioAssay, National Center for Advancing Translational Sciences (NCATS)
An excerpt weighted towards active compounds, which were near 7.1% of everything screened.
SW480 rereplic = A quantitative high throughput screen for small molecules that induce DNA re-replication in SW480 colon adenocarcinoma cells; SW480 DNA re-replication, Hoechst DNA content imaging, 48 h; Potency, µM (doses to about 46.1 µM), for inactives: top-dose re-replication activation, most hits filed as activators; AID 624297, 2012; 340,000 compounds, 1.8% hits; also: % of control where 0% means no effect; nearly all actives have a fitted effect of over 55% in size
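Compounds, transferred as 23 nL by pin tool, were incubated with cells for 48 hr; DNA content per nucleus was then quantified by Hoechst staining and fluorescence plate imaging.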
p53 reactivation = qHTS assay for re-activators of p53 using a Luc reporter | H1299 p53-A138V BP100-luciferase reporter, luminescence, 24 h | Potency, µM (series often up to 92.2 µM), without a hit: top-dose activity change, positive = activation, hits mostly activators | 320,000 compounds, 0.063% hits | AID 504706, 2011; also: % of control where 0% means no effect; nearly all actives have a fitted effect of over 45% in size
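p53-null H1299 cells stably carrying temperature-sensitive p53-A138V and a BP100-luciferase reporter were pinned with compounds (4-point, 1:5 series) and held 24 hrs at 37 deg C. Luminescence was read 10 min after detection reagent.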
ELG1 DNA repair = qHTS screen for small molecules that inhibit ELG1-dependent DNA repair in human embryonic kidney (HEK293T) cells expressing luciferase-tagged ELG1; AID 504467, 2011; HEK293T ELG1-luciferase reporter, luminescence, 16 h; DNA damage induced by 5-fluorouridine; Potency, µM (series often up to 46.1 µM), for inactives: at the top dose activity change, negative = inhibition, actives largely listed as inhibitors; 330,000 compounds, 2.3% hits; also: % is scaled to controls: 0 for no effect and ±100 for the full control effect; nearly all actives have a fitted effect of over 55% in size
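Luminescence from the luciferase reporter, measured 30 min after ONE-Glo reagent at room temperature, was the read-out. Beforehand, 2,000 cells per well were exposed for 16 hr at 37 °C to 5-fluorouridine together with compound or vehicle.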
MCF10A rereplic = A quantitative high throughput screen for small molecules that induce DNA re-replication in MCF 10a normal breast cells | 350,000 compounds, 2.9% hits | MCF 10A DNA re-replication, Hoechst nuclear intensity, 48 h | Potency, µM (highest dose often 46.1 µM), inactives show at the highest dose activity, positive = re-replication, actives largely listed as activators | AID 624296, 2012; also: % of control where 0% means no effect; nearly all actives have a fitted effect of over 50% in size
ELG1 genotox = qHTS screen for small molecules that induce genotoxicity in human embryonic kidney (HEK293T) cells expressing luciferase-tagged ELG1 | Potency, µM (titrated, usually from 46 µM), for inactives: at the highest dose activity change, positive = activation, usual class: activators | 330,000 compounds, 1.3% hits | AID 504466, 2011 | HEK293T ELG1-luciferase reporter, luminescence, 16 h; also: % of control where 0% means no effect; nearly all actives have a fitted effect of over 60% in size
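ELG1-luciferase HEK293T cells, 2,000/well; compound pinned in; 16 hr, 37 °C, 5% CO2; ONE-Glo, 30 min RT; luminescence on CCD imager.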
AT treatment = qHTS Assay for Identifying a Potential Treatment of Ataxia-Telangiectasia. F2112 A-T fibroblasts, KAP-1 phosphorylation AlphaLISA; neocarzinostatin DNA damage 30 min before lysis. Potency, µM (series often up to 57.5 µM), for the others: at the highest dose activation, most hits filed as activators. 320,000 compounds, 0.19% hits. AID 485349, 2010; also: % of control where 0% means no effect; nearly all actives have a fitted effect of over 45% in size
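ATM-like activity read as KAP-1 phosphorylation via AlphaLISA donor/acceptor antibody pairs after lysis and 6 hr at 25C. Cells were ATM-null patient fibroblasts (F2112, hTERT), dosed 60 min, then exposed to the DSB inducer NCS for 30 min.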
* hit, by the source's call; [ ] = dose if it differs, or a comment. Calls follow the shape of the dose curve; as a rule, active = well fitted curve in the direction sought with a large enough effect; inconclusive = small, poorly fitted or top-dose-only effect, or another doubt; inactive = no such curve, though single readings can be large; an effect the other way counts as inactive or inconclusive. Potency is read from the fitted curve at half-maximal effect.

What do the screens show for `COc1ccc(COC(=O)C2=C(C)NC(=O)NC2c2cc(OC)ccc2OC)cc1` (stereo unspecified)?
SW480 rereplic: -11%; ELG1 DNA repair: -7%; MCF10A rereplic: 0.52µM*; ELG1 genotox: inconclusive; AT treatment: -1%

Results for Oc1ccccc1/C=N/NC(=S)NC1CC2CC1C1C=CCC21 (stereo unspecified) ?
SW480 rereplic: inconclusive; p53 reactivation: inconclusive; ELG1 DNA repair: inconclusive; MCF10A rereplic: 21µM*; ELG1 genotox: inconclusive; AT treatment: 3%

What do the screens show for `CC(C)(C)OC(=O)C[C@@H]1C/C=C\C[C@H](CC(=O)N(CCO)Cc2ccccc2)C(=O)NC[C@@H](c2ccccc2)OC1=O`?
SW480 rereplic: 1%; p53 reactivation: -1%; ELG1 DNA repair: -17%; MCF10A rereplic: -6%; ELG1 genotox: 2%; AT treatment: -2%

Results for Cc1cc(C)cc(NC(=O)CN2CCN(c3ccccn3)CC2)c1 ?
SW480 rereplic: -8%[9.22 µM]; p53 reactivation: -4%; ELG1 DNA repair: -3%; MCF10A rereplic: 1%; ELG1 genotox: 0%; AT treatment: 1%

What do the screens show for `Cc1cccc(Nc2nc(C)cc(C)n2)c1`?
SW480 rereplic: 1%; p53 reactivation: inconclusive; ELG1 DNA repair: 30%; MCF10A rereplic: -1%; ELG1 genotox: -2%; AT treatment: -4%

Results for C/C(=N\NC(=O)CSCc1ccccc1Cl)c1cc(O)ccc1O ?
SW480 rereplic: inconclusive; p53 reactivation: 3%; ELG1 DNA repair: 18µM*; MCF10A rereplic: inconclusive; ELG1 genotox: inconclusive; AT treatment: -5%

Results for COc1ccc(N(CC(=O)N2CCN(c3cccc(C)c3C)CC2)S(=O)(=O)c2c(C)noc2C)cc1 ?
SW480 rereplic: -10%; p53 reactivation: 3%; ELG1 DNA repair: -10%; MCF10A rereplic: inconclusive; ELG1 genotox: -7%; AT treatment: -3%

Results for COc1cc(OC)c(OC)cc1/C=C1/Cc2ccccc2C1=O ?
SW480 rereplic: 9%; p53 reactivation: -2%; ELG1 DNA repair: 8%; MCF10A rereplic: -1%; ELG1 genotox: 3%; AT treatment: -13%

Results for COc1ccc(-n2c(SCC(=O)Nc3nc(C)cs3)nnc2-c2ccoc2C)cc1 ?
SW480 rereplic: -7%; p53 reactivation: -13%; ELG1 DNA repair: 23µM*; MCF10A rereplic: inconclusive; ELG1 genotox: -4%

Results for NC(=O)c1cc(C(=O)c2cccc(Cl)c2Cl)c[nH]1 ?
SW480 rereplic: -2%; p53 reactivation: -3%; ELG1 DNA repair: -7%; MCF10A rereplic: inconclusive; ELG1 genotox: -5%; AT treatment: 3%

How did COc1ccccc1C(=O)Nc1ccc2c(c1)nc(CCNC(=O)c1ccccc1)n2C do in these assays?
SW480 rereplic: 13µM*; p53 reactivation: -4%; ELG1 DNA repair: inconclusive; MCF10A rereplic: 6.5µM*; ELG1 genotox: -10%; AT treatment: 5%

How did O=C(/C=C\c1cccs1)c1c(O)ccc2ccc(=O)oc12 do in these assays?
SW480 rereplic: 5%; p53 reactivation: -14%; ELG1 DNA repair: inconclusive; MCF10A rereplic: 21µM*; ELG1 genotox: -1%; AT treatment: 1%

Results for CCOC(=O)c1c(C)n(-c2ccccc2)c2ccc(OCCN(C)C)cc12 ?
SW480 rereplic: -3%; p53 reactivation: -7%; ELG1 DNA repair: 2%; MCF10A rereplic: 25%; ELG1 genotox: -2%; AT treatment: -2%
